We go through one compound from ChEMBL document CHEMBL2218924, “A broad activity screen in support of a chemogenomic map for kinase signalling research and drug discovery” (Biochem J, 2013).

Experiment [1] addresses T1, Ephrin type-B receptor 1 (Homo sapiens) (UniProt P54762).
T1 sequence (whole entry): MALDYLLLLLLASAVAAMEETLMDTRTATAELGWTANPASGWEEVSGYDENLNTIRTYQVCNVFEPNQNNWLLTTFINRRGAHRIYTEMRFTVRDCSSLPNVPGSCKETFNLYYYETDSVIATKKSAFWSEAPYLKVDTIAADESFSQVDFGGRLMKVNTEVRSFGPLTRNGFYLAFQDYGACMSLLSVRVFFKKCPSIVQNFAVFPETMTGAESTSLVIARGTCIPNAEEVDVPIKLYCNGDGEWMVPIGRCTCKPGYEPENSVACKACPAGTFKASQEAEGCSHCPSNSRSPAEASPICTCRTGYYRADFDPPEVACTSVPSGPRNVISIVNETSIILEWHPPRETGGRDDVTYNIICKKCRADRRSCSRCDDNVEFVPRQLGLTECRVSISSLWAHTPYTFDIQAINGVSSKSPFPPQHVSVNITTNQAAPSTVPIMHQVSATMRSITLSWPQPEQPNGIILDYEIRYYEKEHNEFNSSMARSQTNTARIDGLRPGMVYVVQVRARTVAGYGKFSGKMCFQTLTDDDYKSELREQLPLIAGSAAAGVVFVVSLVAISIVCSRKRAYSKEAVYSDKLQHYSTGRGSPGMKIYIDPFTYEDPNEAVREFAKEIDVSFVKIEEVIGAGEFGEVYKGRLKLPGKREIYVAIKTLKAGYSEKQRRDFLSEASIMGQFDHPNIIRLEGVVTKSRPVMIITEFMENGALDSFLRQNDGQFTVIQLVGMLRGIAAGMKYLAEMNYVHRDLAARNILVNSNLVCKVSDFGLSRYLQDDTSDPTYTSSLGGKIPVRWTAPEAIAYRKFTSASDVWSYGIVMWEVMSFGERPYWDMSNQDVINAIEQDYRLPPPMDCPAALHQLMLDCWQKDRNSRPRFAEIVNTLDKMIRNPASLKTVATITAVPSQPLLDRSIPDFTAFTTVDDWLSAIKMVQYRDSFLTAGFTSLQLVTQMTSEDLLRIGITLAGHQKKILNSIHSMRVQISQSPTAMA
To be noted: at 10 µM.

Experiment [2] deals with T2, Ephrin type-B receptor 2 (Homo sapiens) (UniProt P29323).
T2 sequence (whole entry): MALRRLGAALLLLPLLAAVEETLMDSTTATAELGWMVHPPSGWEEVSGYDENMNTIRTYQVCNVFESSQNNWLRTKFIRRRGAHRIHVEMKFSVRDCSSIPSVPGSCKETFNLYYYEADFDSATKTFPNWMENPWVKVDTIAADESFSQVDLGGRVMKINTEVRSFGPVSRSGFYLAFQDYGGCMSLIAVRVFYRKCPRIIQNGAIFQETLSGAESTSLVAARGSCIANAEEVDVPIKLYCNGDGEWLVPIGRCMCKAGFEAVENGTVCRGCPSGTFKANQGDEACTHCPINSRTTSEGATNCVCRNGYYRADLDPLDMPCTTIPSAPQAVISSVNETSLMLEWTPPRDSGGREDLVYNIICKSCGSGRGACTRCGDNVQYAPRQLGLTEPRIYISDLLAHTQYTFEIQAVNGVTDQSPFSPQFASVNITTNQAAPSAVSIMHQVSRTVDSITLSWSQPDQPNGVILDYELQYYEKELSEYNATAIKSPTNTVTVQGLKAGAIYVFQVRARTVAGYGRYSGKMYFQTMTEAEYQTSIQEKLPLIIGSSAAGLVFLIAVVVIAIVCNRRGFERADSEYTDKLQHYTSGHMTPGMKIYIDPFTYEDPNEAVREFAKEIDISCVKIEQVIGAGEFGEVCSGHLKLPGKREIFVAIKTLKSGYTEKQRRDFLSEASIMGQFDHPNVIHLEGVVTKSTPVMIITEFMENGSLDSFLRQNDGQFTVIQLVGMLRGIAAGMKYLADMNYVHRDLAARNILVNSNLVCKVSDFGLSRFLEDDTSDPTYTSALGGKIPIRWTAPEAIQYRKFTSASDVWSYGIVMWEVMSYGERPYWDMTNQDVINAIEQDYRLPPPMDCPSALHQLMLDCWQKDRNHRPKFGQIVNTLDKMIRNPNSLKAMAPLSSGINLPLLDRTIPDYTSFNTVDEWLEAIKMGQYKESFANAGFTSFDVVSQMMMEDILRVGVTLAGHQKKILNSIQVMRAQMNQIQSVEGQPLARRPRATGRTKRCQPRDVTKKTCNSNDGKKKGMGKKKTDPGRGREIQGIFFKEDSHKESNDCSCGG
The settings on record: at 1 µM.

For experiment [3], the target named is T2, Ephrin type-B receptor 2 (Homo sapiens). The settings on record: at 10 µM.
In experiment [4] the target is T3, Ephrin type-B receptor 3 (Homo sapiens) (UniProt P54753).
T3 sequence (whole entry): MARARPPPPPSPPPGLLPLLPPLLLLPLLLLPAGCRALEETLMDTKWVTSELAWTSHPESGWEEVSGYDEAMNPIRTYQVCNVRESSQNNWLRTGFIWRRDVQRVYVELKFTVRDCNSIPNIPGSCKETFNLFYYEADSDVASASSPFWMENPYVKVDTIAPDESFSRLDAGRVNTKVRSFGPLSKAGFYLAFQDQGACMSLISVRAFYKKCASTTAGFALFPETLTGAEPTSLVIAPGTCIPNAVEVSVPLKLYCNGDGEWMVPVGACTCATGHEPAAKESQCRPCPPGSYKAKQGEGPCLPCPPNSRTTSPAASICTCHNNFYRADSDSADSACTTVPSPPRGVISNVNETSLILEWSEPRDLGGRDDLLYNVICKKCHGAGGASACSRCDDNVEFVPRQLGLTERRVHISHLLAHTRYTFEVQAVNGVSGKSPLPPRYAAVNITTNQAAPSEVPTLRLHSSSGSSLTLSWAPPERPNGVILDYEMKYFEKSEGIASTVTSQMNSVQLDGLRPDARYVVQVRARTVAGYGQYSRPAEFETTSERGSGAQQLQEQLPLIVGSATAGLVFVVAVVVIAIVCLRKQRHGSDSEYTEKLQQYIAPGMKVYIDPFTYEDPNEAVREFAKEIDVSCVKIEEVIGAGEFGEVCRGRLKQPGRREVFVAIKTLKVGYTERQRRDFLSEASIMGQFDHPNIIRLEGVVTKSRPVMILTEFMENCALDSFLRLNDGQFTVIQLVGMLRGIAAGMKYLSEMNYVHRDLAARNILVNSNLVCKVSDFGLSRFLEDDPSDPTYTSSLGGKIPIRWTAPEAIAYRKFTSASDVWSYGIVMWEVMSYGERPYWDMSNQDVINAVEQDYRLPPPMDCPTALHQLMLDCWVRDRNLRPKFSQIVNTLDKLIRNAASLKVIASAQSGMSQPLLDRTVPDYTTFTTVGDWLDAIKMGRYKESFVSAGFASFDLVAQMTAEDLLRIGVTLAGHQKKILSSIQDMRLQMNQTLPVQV
To be noted: at 1 µM.

In experiment [5] the target is T3, Ephrin type-B receptor 3 (Homo sapiens). The settings on record: at 10 µM.
Experiment [6] has as its target T4, Ephrin type-B receptor 4 (Homo sapiens) (UniProt P54760).
T4 sequence (whole entry): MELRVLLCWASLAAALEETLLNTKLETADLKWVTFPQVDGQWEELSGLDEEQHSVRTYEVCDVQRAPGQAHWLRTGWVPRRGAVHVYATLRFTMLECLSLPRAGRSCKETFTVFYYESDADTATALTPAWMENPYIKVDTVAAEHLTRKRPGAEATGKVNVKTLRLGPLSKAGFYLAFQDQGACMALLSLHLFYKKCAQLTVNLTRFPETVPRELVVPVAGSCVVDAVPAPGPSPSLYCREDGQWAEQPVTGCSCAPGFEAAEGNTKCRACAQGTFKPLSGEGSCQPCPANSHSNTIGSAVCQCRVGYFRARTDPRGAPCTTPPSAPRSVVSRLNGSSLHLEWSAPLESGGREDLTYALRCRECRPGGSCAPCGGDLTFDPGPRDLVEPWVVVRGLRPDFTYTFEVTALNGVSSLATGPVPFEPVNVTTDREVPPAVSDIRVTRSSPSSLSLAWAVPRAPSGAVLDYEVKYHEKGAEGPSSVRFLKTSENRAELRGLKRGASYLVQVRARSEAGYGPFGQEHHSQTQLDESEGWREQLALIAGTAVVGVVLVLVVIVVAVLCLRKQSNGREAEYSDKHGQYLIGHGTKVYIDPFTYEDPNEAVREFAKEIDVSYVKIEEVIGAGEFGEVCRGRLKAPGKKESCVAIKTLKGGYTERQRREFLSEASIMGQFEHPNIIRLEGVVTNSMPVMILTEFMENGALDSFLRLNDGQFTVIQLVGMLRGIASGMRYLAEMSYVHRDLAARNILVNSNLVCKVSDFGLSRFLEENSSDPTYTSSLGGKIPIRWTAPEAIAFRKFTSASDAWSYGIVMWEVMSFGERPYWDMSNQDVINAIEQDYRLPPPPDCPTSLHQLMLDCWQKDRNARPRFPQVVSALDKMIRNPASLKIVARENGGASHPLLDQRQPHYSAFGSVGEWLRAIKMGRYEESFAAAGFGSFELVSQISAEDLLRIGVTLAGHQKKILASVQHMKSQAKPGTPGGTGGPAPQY
The settings on record: at 1 µM.

In experiment [7] the target is T4, Ephrin type-B receptor 4 (Homo sapiens). The settings on record: at 10 µM.
The target in experiment [8] is Receptor tyrosine-protein kinase erbB-4 (Homo sapiens) (UniProt Q15303). The settings on record: at 1 µM.
Sequence of Receptor tyrosine-protein kinase erbB-4 (Homo sapiens) (Q15303 whole entry): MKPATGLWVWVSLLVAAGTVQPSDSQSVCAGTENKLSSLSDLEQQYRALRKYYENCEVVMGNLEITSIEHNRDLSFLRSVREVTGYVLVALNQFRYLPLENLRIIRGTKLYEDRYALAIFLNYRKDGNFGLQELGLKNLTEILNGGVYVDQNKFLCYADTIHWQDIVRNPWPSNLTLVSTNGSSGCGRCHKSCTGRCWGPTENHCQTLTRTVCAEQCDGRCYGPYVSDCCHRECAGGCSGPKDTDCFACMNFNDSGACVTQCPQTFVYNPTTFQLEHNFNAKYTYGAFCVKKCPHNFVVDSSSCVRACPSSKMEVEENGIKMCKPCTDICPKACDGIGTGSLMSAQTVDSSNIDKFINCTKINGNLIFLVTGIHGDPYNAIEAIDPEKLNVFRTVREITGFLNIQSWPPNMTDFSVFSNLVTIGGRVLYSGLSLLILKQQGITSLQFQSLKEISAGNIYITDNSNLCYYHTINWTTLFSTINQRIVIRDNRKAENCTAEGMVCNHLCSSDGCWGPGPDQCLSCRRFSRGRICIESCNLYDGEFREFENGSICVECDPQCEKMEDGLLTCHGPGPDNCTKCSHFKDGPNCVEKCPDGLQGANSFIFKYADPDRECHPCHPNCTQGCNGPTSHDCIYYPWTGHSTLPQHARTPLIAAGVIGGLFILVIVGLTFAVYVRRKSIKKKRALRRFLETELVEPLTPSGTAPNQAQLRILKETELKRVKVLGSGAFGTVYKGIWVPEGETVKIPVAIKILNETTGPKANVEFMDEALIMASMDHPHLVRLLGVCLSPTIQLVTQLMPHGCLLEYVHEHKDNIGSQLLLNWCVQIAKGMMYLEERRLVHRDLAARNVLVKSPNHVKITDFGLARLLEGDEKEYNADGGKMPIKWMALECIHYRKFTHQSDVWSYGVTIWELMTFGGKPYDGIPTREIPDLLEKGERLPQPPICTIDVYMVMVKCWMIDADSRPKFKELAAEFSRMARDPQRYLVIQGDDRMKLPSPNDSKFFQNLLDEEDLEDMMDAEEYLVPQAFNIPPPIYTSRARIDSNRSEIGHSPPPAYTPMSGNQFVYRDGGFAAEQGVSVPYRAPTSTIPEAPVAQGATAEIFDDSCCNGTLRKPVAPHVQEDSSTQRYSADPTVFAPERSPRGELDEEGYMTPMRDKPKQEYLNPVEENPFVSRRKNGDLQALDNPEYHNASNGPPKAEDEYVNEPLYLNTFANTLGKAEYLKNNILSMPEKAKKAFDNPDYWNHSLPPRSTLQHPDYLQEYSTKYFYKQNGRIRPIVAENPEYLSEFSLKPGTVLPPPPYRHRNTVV
Experiment [9] shares this target. To be noted: at 10 µM.
The target in experiment [10] is Focal adhesion kinase 1 (Homo sapiens) (UniProt Q05397). To be noted: at 1 µM.
Sequence of Focal adhesion kinase 1 (Homo sapiens) (Q05397 2-1052 limits assumed): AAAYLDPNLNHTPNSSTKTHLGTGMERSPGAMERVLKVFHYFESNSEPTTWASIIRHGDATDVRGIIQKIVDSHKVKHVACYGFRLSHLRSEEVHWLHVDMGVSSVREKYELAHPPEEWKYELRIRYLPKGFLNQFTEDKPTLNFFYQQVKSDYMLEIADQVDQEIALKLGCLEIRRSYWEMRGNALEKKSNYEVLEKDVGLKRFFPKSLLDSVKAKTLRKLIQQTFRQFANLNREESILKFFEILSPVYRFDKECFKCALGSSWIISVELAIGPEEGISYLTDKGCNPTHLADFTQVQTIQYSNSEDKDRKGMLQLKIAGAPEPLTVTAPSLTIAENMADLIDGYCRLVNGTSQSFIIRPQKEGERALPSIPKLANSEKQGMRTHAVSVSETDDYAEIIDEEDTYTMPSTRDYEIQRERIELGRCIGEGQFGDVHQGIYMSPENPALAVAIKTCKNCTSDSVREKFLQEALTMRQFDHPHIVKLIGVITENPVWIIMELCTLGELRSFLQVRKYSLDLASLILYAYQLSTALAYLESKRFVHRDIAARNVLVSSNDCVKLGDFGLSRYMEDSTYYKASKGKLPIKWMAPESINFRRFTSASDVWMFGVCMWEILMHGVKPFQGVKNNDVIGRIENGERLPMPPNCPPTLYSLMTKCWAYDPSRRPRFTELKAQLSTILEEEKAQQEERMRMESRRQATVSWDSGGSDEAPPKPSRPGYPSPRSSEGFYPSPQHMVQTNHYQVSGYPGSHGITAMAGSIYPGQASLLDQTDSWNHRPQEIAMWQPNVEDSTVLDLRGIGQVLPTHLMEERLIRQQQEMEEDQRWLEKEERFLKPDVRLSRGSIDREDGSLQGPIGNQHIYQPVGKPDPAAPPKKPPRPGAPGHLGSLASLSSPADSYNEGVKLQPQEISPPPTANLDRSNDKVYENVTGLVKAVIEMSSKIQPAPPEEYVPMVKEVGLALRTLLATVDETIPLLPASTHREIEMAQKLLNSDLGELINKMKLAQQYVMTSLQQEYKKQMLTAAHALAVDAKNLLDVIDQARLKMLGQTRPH

SMILES strings stand for the structures.

With `CN(C)c1ccc(/C=C2\C(=O)Nc3ccccc32)cc1`, the residual activity is 80% in [1]; 112% in [2]; 130% in experiment [3]; 108% (inactive) in experiment [4]; 123% in [5]; 97% in experiment [6]. Further, the residual activity in experiment [7] was determined as 121%; in experiment [8], 115%; in experiment [9], 82%; in experiment [10], 82%.
